Results taken from PubChem BioAssay AID651 (University of Pittsburgh Molecular Library Screening Center, 2007).
The whole screen tested about 1,000 compounds, of which about 390 (39%) were called active. Inconclusive results (about 8%) are left out. These entries were drawn from the full list. Unmarked numbers belong to inactive results. No stated cut-off is given here; in the data, active means inhibition above about 48%; inconclusive means no clear call, values can overlap the other calls; inactive means below that.

Target: Gag-Pol polyprotein (Human immunodeficiency virus type 1 group M subtype B (isolate HXB2)) (UniProt P04585)
Test: HIV-1 RT RNase H inhibitors, retest, confirmation, biochemical (AID 651)
Settings: Recombinant RT RNase H, fluorescent RNA/DNA duplex cleavage; at 10 µM; stronger effect = higher value

Row | Compound | inhibition
1 | Fc1ccc(-c2nnc3sc(-c4ccc5c(c4)OCO5)nn23)cc1 | 94.9% (active)
2 | COc1cccc(-c2nnc(NC(=O)c3ccc(S(=O)(=O)N(CC(C)C)CC(C)C)cc3)o2)c1 | 74.9% (active)
3 | Cc1ccnc(-n2sc3ccccc3c2=O)n1 | 60% (active)
4 | COc1ccc(OC)c(Nc2nc(-c3ccc(O)c(O)c3)cs2)c1 | 77.2% (active)
5 | CCCc1nc2ccccc2c(=O)n1/N=C/c1ccc(O)c(O)c1 | 74.1% (active)
6 | CCOc1ccc2[nH]c(=O)c(CN(CCCO)C(C)=O)cc2c1 | 15.8%
7 | Fc1ccc(-c2ccc(-c3nn4c(-c5ccco5)nnc4s3)o2)cc1 | 48.4% (active)
8 | CCN(CC)c1ccc2oc(=O)c(C)nc2c1 | 0.308%
9 | CCN(CC)S(=O)(=O)c1ccc2nc(COC(=O)c3n[nH]c4ccccc34)[nH]c2c1 | 29.7%
10 | Cc1ccc(-n2nc(-c3ccco3)cc2C(=O)NCc2cccnc2)cc1 | -3.12%
11 | CCC1=[N+]([O-])C(C)(/C(C)=N\O)N(O)C1(C)C (stereo not given) | 32%
12 | NC(=O)Cn1c(=O)oc2ccccc21 | 35.5%
13 | O=C(Nc1cc(N2CCOCC2)ncn1)NC1(C(F)(F)F)Oc2ccc(Cl)cc2O1 (stereo not given) | -8.24%
14 | CCc1c(C)[nH]c(=S)c(C#N)c1C | -2.67%
15 | COc1ccc(CCn2c(=N)c(C(=O)NCc3ccco3)cc3c(=O)n4cccc(C)c4nc32)cc1 | 1.96%
16 | CCC(C)(C)NC(=O)C(c1cccn1C)N(Cc1ccc(C)cc1)C(=O)Cn1nnc2ccccc21 (stereo not given) | -5.01%
17 | COc1ccc(Cc2nnc(NC(=O)Cc3cccs3)s2)cc1 | 22.2%
18 | c1ccc(Cc2nn3c(Cn4cnc5ccccc54)nnc3s2)cc1 | 59.7% (active)
19 | COc1cc(C(=O)Nc2oc(-c3ccccc3)c(-c3ccccc3)c2C#N)cc(OC)c1OC | 53.6% (active)
20 | CCC(C)Sc1nc2c(c(=O)[nH]c(=O)n2C)n1CC(O)COc1cccc2ccccc12 (stereo not given) | 68.7% (active)
21 | COc1ccc(N2C(=O)CN=C2Nc2cccc(C)c2C)cc1OC | 42.9%
22 | CCCC(=O)N1CCc2[nH]c3ccccc3c2C1 | -2.83%
23 | CC(C)C1N=C2c3ccccc3N=C(SCC(=O)c3ccc(O)c(O)c3)N2C1=O (stereo not given) | 64.7% (active)
24 | COC(=O)N(c1ccc(OC)cc1)P1(=S)OCCC(C)O1 (stereo not given) | 57.7% (active)
25 | COc1ccc(Nc2oc(-c3ccccc3Cl)nc2C#N)cc1 | 3.03%

Row | Compound | inhibition
26 | CCc1nnc(NC(=O)CSc2nnc(COc3ccc(C#N)cc3)n2-c2ccccc2)s1 | 19.2%
27 | CC1CCc2c(sc(NC(=O)c3ccc(Cn4cc(Br)cn4)o3)c2C(N)=O)C1 (stereo not given) | 59.9% (active)
28 | Cc1nc(C)c(C(=O)Nc2cccc(C)c2C)o1 | 14.1%
29 | Cc1ccc2cccc(O)c2[n+]1[O-] | 43.9%
30 | Clc1ccccc1CSc1nnc(-c2ccco2)c(-c2ccco2)n1 | 18.5%
31 | c1ccc(CSc2nnc(-c3ccco3)c(-c3ccco3)n2)cc1 | 42.2%
32 | CC(C)CNC(=O)C1CCCN(S(=O)(=O)c2ccc(-n3cnnn3)cc2)C1 (stereo not given) | 40.6%
33 | O=C(NCc1ccccn1)c1ccc2nc(-c3ccco3)c(-c3ccco3)nc2c1 | 2.46%
34 | Cc1csc(NC(=O)NC2(C(F)(F)F)Oc3ccccc3O2)n1 | 33.8%
35 | COC(=O)C1=C(C)NC2=C(C(=O)c3ccccc32)C1c1ccc(-c2ccc(C(=O)O)cc2)o1 (stereo not given) | 5.29%
36 | Cc1noc(C)c1CSc1nc2cc(S(=O)(=O)N3CCOCC3)ccc2o1 | 61% (active)
37 | CCOC(=O)c1sc(=S)n2c1[nH]c(=O)c1ccc(C(=O)OC)cc12 | 73.8% (active)
38 | CCCc1nnc(NC(=O)CN2C(=O)c3ccccc3S2(=O)=O)s1 | 60.4% (active)
39 | Cc1ccnc(N2CCCC(C(=O)Nc3cc(F)ccc3C)C2)n1 (stereo not given) | 9.38%
40 | CCCCCn1c(SCCC(C)C)nc2c1c(=O)[nH]c(=O)n2C | 17.3%
41 | Cc1ccc(-n2c(N)c(C(=O)N3CCOCC3)sc2=S)c(C)c1 | -4.07%
42 | Nc1ccc(-c2nnc(-c3ccc(-c4ccccc4)cc3)o2)cc1 | 63.3% (active)
43 | Cc1ccc2c(c1)sc1ncc(NC(=O)c3ccccc3)c(=O)n12 | 46.4%
44 | Cc1cccc(-n2c(N)c(C(=O)N3CCN(C)CC3)sc2=S)c1 | 67% (active)
45 | COC(=O)Nc1nc2ccc(Sc3ccccc3)cc2[nH]1 | 33.9%
46 | CCCCOC(=O)CNc1nnc(SCC(=O)OCC)[nH]c1=O | 43.7%
47 | O=C(Nc1nc(-c2ccncc2)cs1)C1COc2ccccc2O1 (stereo not given) | 69.2% (active)
48 | CCOC(=O)N1CCN(CC(=O)c2ccc3c(c2)CCN3)CC1 | 15.5%
49 | CN(c1ccccc1)c1ccc(/C=c2\s/c(=C(/C#N)C(=O)C(C)(C)C)n(Cc3ccco3)c2=O)cc1 | 50.5% (active)
50 | Cc1cc(C(F)(F)F)nn1-c1nc(-c2ccco2)cc(C(F)(F)F)n1 | 38%
